From PubChem BioAssay
CtBP-E1A inh: CtBP/E1A binding inhibition; AlphaScreen GST-E1A/His-CtBP binding, 1536-well; active compounds read low; activity change, % (no concentration beside the values); 0.49% of 340,000 active; in the data active means activity change below about -65%; inconclusive means mostly about -30% to -63%
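Protein mix (5X: 125 nM each GST-E1A, His-CtBP) was incubated with pinned compound 2 h at 37 deg C in dark, in 50 mM Tris pH 8.0 buffer with 300 mM NaCl. Glutathione donor and nickel acceptor beads followed; AlphaScreen signal read after 1 h.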
Six1-Eya2 blk: Six1/Eya2 interaction inhibition; Q15475+O00167; AlphaScreen GST-Six1/His-Eya2 binding, biochemical; active compounds read low; activity change, % (no concentration beside the values); 0.56% of 360,000 active; AID 651725; in the data active means activity change below about -65%; inconclusive means mostly about -30% to -63%
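GST-Six1 + His-Eya2 (5X stock: 250/500 nM); Tris pH 8.0, 300 mM NaCl, 0.05% BSA, 0.02% Tween 20; GSH donor/Ni acceptor beads; 1 h 37 °C dark; AlphaScreen readout.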
Gal4-VP16 FLuc: counter-screen for ROR gamma inhibitors: Gal4-VP16 reporter. Potency, µM (highest dose often 53.6 µM), for the others: at the top dose activity, negative = inhibition, most hits filed as inhibitors. AID 2546. Drosophila S2 Gal4-VP16 UAS-luciferase, luminescence, 20 h. 3.5% of 310,000 active;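 further: Gal4-VP16 expression switched on by copper sulfate through the metallothionein promoter; potency means the concentration at half of the fitted maximal effect; nearly all actives have a fitted effect of over 50% in size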
RORg inh: inhibitors of mouse ROR gamma transcriptional activity. 5.4% of 310,000 active. P51450. Potency, µM (doses to about 53.6 µM), inactives show at the top dose activity change, negative = inhibition, actives largely listed as inhibitors. Drosophila S2 Gal4-RORgamma UAS-luciferase reporter, 20 h. AID 2551; further: potency means the concentration at half of the fitted maximal effect; nearly all actives have a fitted effect of over 60% in size
Target sequence (P51450 whole entry, looked up, the tested form may be a part): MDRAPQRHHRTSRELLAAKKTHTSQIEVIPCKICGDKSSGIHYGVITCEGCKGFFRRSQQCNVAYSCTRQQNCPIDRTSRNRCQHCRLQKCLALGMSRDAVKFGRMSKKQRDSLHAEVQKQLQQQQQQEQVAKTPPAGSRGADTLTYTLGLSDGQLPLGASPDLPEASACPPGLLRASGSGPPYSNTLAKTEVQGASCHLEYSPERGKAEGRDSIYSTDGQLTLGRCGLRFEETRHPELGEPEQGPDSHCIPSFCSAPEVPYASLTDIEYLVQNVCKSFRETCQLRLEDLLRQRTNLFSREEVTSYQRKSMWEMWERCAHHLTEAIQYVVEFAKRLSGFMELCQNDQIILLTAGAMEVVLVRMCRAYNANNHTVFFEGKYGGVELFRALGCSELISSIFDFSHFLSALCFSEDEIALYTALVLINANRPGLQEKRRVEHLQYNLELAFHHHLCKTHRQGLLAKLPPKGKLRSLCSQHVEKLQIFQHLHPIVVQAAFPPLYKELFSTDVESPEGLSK
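Drosophila Schneider cells stably carrying a metallothionein-driven Gal4 DBD–ROR gamma fusion and a UAS-Photinus luciferase reporter were exposed to compound for 1 hr, then induced with copper sulfate (700 uM final) for 20 hr at ambient temperature before luminescence reading.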
PKM2 activator: increases activity of human pyruvate kinase M2 | P14618 | purified PKM2, Kinase-Glo ATP luminescence, activation; response scale: 0% is enzyme alone, no compound | Potency, µM (highest dose often 57.5 µM), inactives show at the highest dose activation, most hits filed as activators | 0.34% of 260,000 active | AID 1631; further: potency means the concentration at half of the fitted maximal effect; nearly all actives have a fitted effect of over 55% in size
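Purified hPK-M2 (>95% pure) converted ADP (0.1 mM final) to ATP with 0.5 mM PEP in 50 mM imidazole pH7.2, KCl, MgCl2, Tween 20, BSA; 1 h at room temperature. ATP detected by Kinase-Glo luminescence.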
Starred values were filed as active, the others as inactive; ? = inconclusive; · = no result shown; [ ] = remark or other dose. An excerpt weighted towards active compounds, which were near 5.6% of everything screened. Unless noted, the call rests on the fitted dose curve; in most records, active means well fitted curve in the direction sought with a large enough effect; inconclusive means small, poorly fitted or top-dose-only effect, or another doubt; inactive means no such curve, though single readings can be large; an effect the other way counts as inactive or inconclusive. On the % scale 0 is the no-effect control and ±100 the full control effect.

SMILES	CtBP-E1A inh	Six1-Eya2 blk	Gal4-VP16 FLuc	RORg inh	PKM2 activator
CCC(=O)NCCc1nc2cc(NC(=O)c3ccco3)ccc2n1C	7.0	-0.2	-1.9%	-14.0%	·
Cn1cc(-c2coc3c(C(=O)NCc4cccs4)cccc23)cn1	-24.3	-22.4	·	·	·
CCNC(=S)Nc1cc2oc3ccccc3c2cc1OC	-2.9	-12.9	14.5%	20.9%	8.8%
CC1CCCC2(C1)NC(=S)N(c1ccccc1)N2 (stereo unspecified)	-8.0	3.0	-9.1%	12.6µM*	-0.3%
c1ccc(CCNc2ncnc3sccc23)nc1	5.6	-0.4	15.8µM*	?	-18.6%
COC(=O)Cc1ccc(NC(=S)NCCO)cc1	4.0	-2.2	-14.9%	-14.0%	-1.0%
COc1ccc(Cc2n[nH]c(=S)n2-c2cc(C)ccc2C)cc1OC	7.2	11.5	·	·	·
COc1ccccc1N(CC(=O)NC1CCCC1)C(=O)CNC(=O)c1cccs1	-3.3	-8.4	-0.1%	-13.4%	·
COc1ccc(C)cc1NS(=O)(=O)c1ccc(-c2cnc(C3CC3)o2)cc1	·	10.7	17.8µM*	34.4%	·
COc1cccc(C(=O)/C=C/Nc2ccc(NC(C)=O)cc2)c1	2.9	-1.1	5.2%	?	-5.7%
CN(C)C(=O)c1ccc(-c2cncnc2-n2ccnc2)cc1	·	·	-1.1%	-0.9%	·
CCC(=O)NC(=S)Nc1ccc(NC(=S)NC(=O)c2ccccc2)cc1	·	4.5	?	3.16µM*	-9.8%
COc1ccc(C(=O)/C=C/C(=O)N(CC(=O)NC2CCCCC2)Cc2cccs2)c(O)c1	-2.5	-0.4	5.01µM*	7.94µM*	12.6µM*
Cc1csc2ncnc(NCCc3ccccn3)c12	0.6	0.2	10µM*	-5.9%	-3.0%
Cc1cccc2c1-c1sc(C(=O)N3CCCCC3)cc1CO2	18.7	13.9	?	10µM*	-0.6%
Cc1nn(C)cc1/C=N/NC(=S)Nc1ccc(Cl)cc1Cl	-0.8	-9.7	2.82µM*	0.562µM*	0.5%
COc1ccc(S(=O)(=O)n2cccc2)cc1	·	-1.3	·	·	·
COC(=O)Cc1ccc(NC(=S)NCCC(C)C)cc1	13.8	5.2	?	10µM*	-0.4%
COC(=O)c1ccccc1-c1ccc(/C=N/Nc2nc(N3CCCC3)nc(N3CCCC3)n2)o1	6.7	1.1	?	?	-2.2%
CCc1ccc(NC(=S)NC(=O)c2c(-c3ccccc3Cl)noc2C)cc1	0.4	1.8	?	2.51µM*	-1.6%
C=CCn1c(SCC(N)=O)nc2scc(-c3ccc(C)o3)c2c1=O	-22.0	-10.1	?	?	31.6µM*
CSc1ccccc1C(=O)NCc1ccccc1C	-14.5	9.6	-4.6%[10 µM]	24.9%	-1.5%
CCCN(CC(=O)Nc1ccccc1C)C(=O)CC(NC(=O)c1ccccc1)c1ccccc1 (stereo unspecified)	0.1	-0.7	·	·	·
CSc1ccccc1OCc1cc(C(=O)N2CCc3sccc3C2)no1	0.7	-3.3	12.9%	11.6%	·
S=C(Nc1cccc2ccccc12)Nc1cccc2ccccc12	-11.2	-15.4	·	·	·
SMILES	CtBP-E1A inh	Six1-Eya2 blk	Gal4-VP16 FLuc	RORg inh	PKM2 activator
Cc1cc2[nH]c(=O)cc(-c3ccccc3)n2n1	·	0.5	17.8µM*	11.2µM*	5.8%
CC(=O)c1cccc(NC(=O)NC2CCCCCCC2)c1	9.0	8.1	-20.6%	-9.9%	-3.7%
Cc1ccc(/C=N/NC(=O)c2csc(C)c2)o1	-2.5	-2.9	-9.6%	26.0%	3.5%
O=C(O)COc1ccccc1/C=N/NC(=O)c1cccc(S(=O)(=O)Nc2cccc(Cl)c2)c1	-71.1*	?	9.7%	-1.1%	0.9%
O=C(CCCOc1ccccc1)Nc1nc2ccccc2[nH]1	0.1	-1.7	-6.8%	7.08µM*	-4.5%
O=C1C2=C(C(=O)c3ccccc31)C1O[C@](CCCCN3C(=O)c4ccccc4C3=O)(Cc3c1ccc1ccccc31)O2	·	·	4.2%[10 µM]	-7.2%[10 µM]	7.4%[11.5 µM]
O=[N+]([O-])c1ccc(O)c(/C=N/Nc2ccccn2)c1	-92.1*	-90.4*	11.2µM*	10µM*	-4.8%
